Laboratory results reported in PubChem BioAssay (NCI).
The panel holds about 83,000 compounds, 20% with a hit somewhere; the sample as a whole holds those more often.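 Growth was measured after 48 h exposure to one concentration of compound in 96-well plates. Values under 10 count as active.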 A number with no mark means an inactive call. Calls of active or inactive are those of the source.

Experiments:
Test in all cases: NCI-60 one-dose screen, 48 h (100 = growth as untreated, 0 = no growth, -100 = all killed)
Conditions in all cases: 10 µM unless noted
[1] = test system: SK-MEL-2 melanoma
[2] = test system: EKVX NSCLC
[3] = test system: SN12C renal
[4] = test system: UO-31 renal
[5] = test system: TK-10 renal
[6] = test system: ACHN renal
[7] = test system: CAKI-1 renal
[8] = test system: A498 renal
[9] = test system: CCRF-CEM leukemia
[10] = test system: MOLT-4 leukemia

| Compound | growth [1] | growth [2] | growth [3] | growth [4] | growth [5] | growth [6] | growth [7] | growth [8] | growth [9] | growth [10] |
| --- | --- | --- | --- | --- | --- | --- | --- | --- | --- | --- |
| O=C(N=Nc1c(O)[nH]c2ccccc12)Nc1ccccc1Cl | 102% | 86.6% | 86.4% | 68.1% | 107% | 99% | 80.5% | 96.5% | 91.9% | 93.3% |
| O=c1cc(N/N=C/c2ccc(F)cc2)c2cc(Cl)ccc2[nH]1 | 77.2% | 74.2% | 92.3% | 79% | 91.5% | 91.1% | 99% | 90.5% | -13.2% (active) | -15.8% (active) |
| COC1/C=C/OC2(C)Oc3c(C)c(O)c4c(O)c(c(C=NOC(c5ccccc5)c5ccccc5)c(O)c4c3C2=O)NC(=O)/C(C)=C/C=C/C(C)C(O)C(C)C(O)C(C)C(OC(C)=O)C1C (stereo not given) | -24.9% (active) | 20.4% | 17.3% | 27.2% | 30.9% | 20.3% | 14% | 58.5% | 13.5% | 5.43% (active) |
| [2H]C([2H])([2H])Oc1cc(F)ccc1/C=C/C(=O)/C=C(/C=C/c1ccc(F)cc1OC([2H])([2H])[2H])OB(F)F | 48% | 76.6% | 42.6% | 49.5% | 43.6% | 14.8% | 18.2% | 89% | 2.38% (active) | 1.25% (active) |
| CCN(CC)CC(=O)Nc1ccc2ncnc(Nc3ccc(Oc4cccc(F)c4)c(Cl)c3)c2c1 | 90.9% | 42.8% | 67.8% | 22% | 51.9% | 41.6% | 46.6% | 44.2% | 46.8% | 41.8% |
| COc1cc(/C=N/NC(=O)CCN2c3ccccc3Sc3ccccc32)cc(OC)c1OC | 98.4% | 72.7% | 76.8% | 63.7% | 110% | 76% | 67.1% | 61.1% | 73.9% | 71.5% |
| CN1C(=O)/C(=C/c2ccc(C(=O)Nc3ncc(Cc4ccccc4Cl)s3)cc2)SC1=S | 101% | 75.6% | 68.6% | 63.5% | 83.6% | 52.1% | 34.1% | 60.7% | 73.7% | 82.1% |
| N#CC(Cc1cccc2ccccc12)c1cc2ccccc2[nH]1 (stereo not given) | 113% | 94.1% | 90.2% | 51.9% | 108% | 95.2% | 73.7% | 112% | -47% (active) | 78.2% |
| CCN1C(=S)N(CC)C2C1NC(=S)N2/N=C/C=C/c1ccccc1 (stereo not given) | 46.7% | 62.5% | 40.8% | 40% | 69.2% | 39.3% | 30.4% | 0.507% (active) | 14.7% | 26.4% |
| Cn1cc(-c2nonc2-c2cn(C)c3ccc(Br)cc23)c2ccccc21 | 33.5% | 48.6% | 37.1% | 32.3% | 60.7% | 33.5% | 25.8% | -5.37% (active) | 15.5% | 27.2% |
| CN1CCCc2cc(/C=C3\SC(=S)N(C(Cc4ccc(O)cc4)C(=O)O)C3=O)ccc21 (stereo not given) | 103% | 91.6% | 93.3% | 79.7% | 102% | 103% | 89% | 87.8% | 106% | 103% |
| COc1c(F)cc(-n2c(C(=O)N3CC(F)C3)cc3cccnc32)cc1F | 108% | 103% | 97.6% | 74.2% | 99% | 93.2% | 86.3% | 107% | 99.1% | 97.8% |
| O=C(NNc1ccccc1)c1ncc[nH]1 | 78.2% | 60.2% | 72% | 12.3% | 77.9% | 14.5% | 3.43% (active) | 98.3% | 32.7% | 27.3% |
| CCCCn1c(C(=O)c2c[nH]c3ccccc23)n[nH]c1=S | 91.9% | 90.3% | 90% | 90.1% | 132% | 102% | 79.3% | 92.1% | 91.3% | 103% |
| CCCN1C(=O)/C(=c2\sc3n(c2=O)C2C(NN=3)N(CC)C(=O)N2CC)c2ccccc21 (stereo not given) | 55% | 52.4% | 23.1% | 33.6% | 73.9% | 33.1% | 33.8% | 5.22% (active) | 13.6% | 19.1% |
| CCCCC1COc2cccc3c2N1C=C/C3=C\C(=O)N(C)c1cccc(Cl)c1 (stereo not given) | 121% | 95.8% | 94.2% | 78% | 112% | 98.5% | 78.9% | 94.6% | 97.2% | 86.6% |
| COc1cc(/C=C2\CCC/C(=C\c3cc(CN4CCCC4)c(O)c(OC)c3)C2=O)cc(CN2CCCC2)c1O | 82.6% | 32.4% | 30.3% | 47.4% | 70.1% | 48.2% | 55.2% | 85.3% | 17.6% | 4.58% (active) |
| C/C=C(\C)C(=O)N[C@H]1CC[C@]2(C)C3CC[C@@]4(C)C(CC[C@@H]4C(C)N(C)C)C3CCC2[C@H]1OC(C)=O (stereo not given in full) | -32.7% (active) | -11.3% (active) | -3.57% (active) | -4.52% (active) | -48.3% (active) | -65.1% (active) | -43.3% (active) | -32.9% (active) | 1.62% (active) | 11.2% |
| C#CCOc1cccc(Nc2ncc3ncn(C4CCN(C(=O)CCl)C4)c3n2)c1 (stereo not given) | 61.9% [6.25 µM] | 91.3% [6.25 µM] | 13.2% [6.25 µM] | 29.9% [6.25 µM] | -34.9% [6.25 µM] (active) | -31.2% [6.25 µM] (active) | 49.3% [6.25 µM] | 89.2% [6.25 µM] | -16.6% [6.25 µM] (active) | 5.59% [6.25 µM] (active) |
| CC(=O)c1c(C)nc2ccccc2c1/C=C/c1cccc(C)c1 | 36.2% | 71.5% | 67.7% | 56.4% | 79.9% | 73.7% | 46.3% | 50.1% | 54.4% | 31% |
| CC[C@H](C)[C@H](NC(=O)[C@@H](N)CCC(N)=O)C(=O)N[C@@H](Cc1ccc(O)cc1)C(=O)N[C@@H](CCCCN)C(=O)N[C@@H](CCCCN)C(=O)N[C@@H](Cc1ccc(O)cc1)C(=O)N[C@@H](CCCNC(=N)N)C(=O)N[C@H](C(=O)N[C@@H](Cc1c[nH]c2ccccc12)C(=O)N[C@@H](Cc1ccc(O)cc1)C(=O)N[C@@H](CCCNC(=N)N)C(=O)N[C@@H](CCCCN)C(=O)N[C@@H](C)C(=O)N[C@@H](Cc1c[nH]c2ccccc12)C(=O)N[C@@H](CCCCN)C(=O)N[C@H](C(=O)N[C@@H](CC(C)C)C(=O)NCC(=O)N[C@@H](CCCCN)C(=O)N[C@H](C(N)=O)C(C)C)C(C)C)[C@@H](C)O | 43.3% | -34.5% (active) | 12.4% | 76% | 8.22% (active) | 65.6% | 7.94% (active) | 64.6% | 5.19% (active) | 52.9% |
